What all share (assay): NCI-60 one-dose screen, 48 h (100 = growth as untreated, 0 = no growth, -100 = all killed)
The test system of one assay is HT29 colon. As to conditions: 10 µM unless noted.
The subject of the next assay is SNB-75 CNS. As to conditions: 10 µM unless noted.
For the next assay, the system named is SNB-19 CNS. As to conditions: 10 µM unless noted.
The next assay concerns U251 CNS. As to conditions: 10 µM unless noted.
Another assay relates to PC-3 prostate. As to conditions: 10 µM unless noted.
The subject of a further assay is SK-MEL-5 melanoma. As to conditions: 10 µM unless noted.
The subject of a further assay is UACC-62 melanoma. As to conditions: 10 µM unless noted.
Another assay deals with LOX IMVI melanoma. As to conditions: 10 µM.
The subject of another assay is SK-MEL-28 melanoma. As to conditions: 10 µM unless noted.
The subject of the next assay is SK-MEL-2 melanoma. As to conditions: 10 µM unless noted.
The test system of another assay is EKVX NSCLC. As to conditions: 10 µM unless noted.
Another assay has as its system SN12C renal. As to conditions: 10 µM unless noted.
In the next assay the test system is UO-31 renal. As to conditions: 10 µM unless noted.
The next assay deals with TK-10 renal. As to conditions: 10 µM unless noted.
For another assay, the system named is ACHN renal. As to conditions: 10 µM unless noted.
The test system of another assay is CAKI-1 renal. As to conditions: 10 µM unless noted.
Another assay concerns A498 renal. As to conditions: 10 µM unless noted.
Another assay deals with MOLT-4 leukemia. As to conditions: 10 µM unless noted.
The subject of a further assay is CCRF-CEM leukemia. As to conditions: 10 µM unless noted.

Each structure is given as a SMILES string. The panel holds about 83,000 compounds, 20% with a hit somewhere; the sample as a whole holds those more often.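 Assay: single dose, 48 h. Readout: percent growth (0 = no net growth; negative = cell death). Active: <10.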 Unmarked numbers belong to inactive results. The source made the active and inactive calls.

For the molecule `CN(C)c1ccc2nc3ccc(=[N+](C)C)cc-3oc2c1`, the growth in the assay on HT29 colon is 33.2%; in the assay with SNB-75 CNS, 71.3%; in the assay on SNB-19 CNS it was 14.2%; in the assay on U251 CNS it was -29.1% (active); in the assay with PC-3 prostate it was 11.4%; in the assay on SK-MEL-5 melanoma, 23.5%. Also, the growth in the assay on UACC-62 melanoma is 39.5%; in the assay on LOX IMVI melanoma, 12.2%; with SK-MEL-28 melanoma it was 66.6%; in the assay on SK-MEL-2 melanoma, 58.1%; with EKVX NSCLC, 29.8%; in the assay on SN12C renal it was -39.7% (active). Moreover, the growth is 65.1% in the assay on UO-31 renal; 70% with TK-10 renal; 70.5% with ACHN renal; 70.3% in the assay on CAKI-1 renal; 94.8% in the assay on A498 renal; 4.76% (active) in the assay with MOLT-4 leukemia.
For the molecule `COc1nc2ccccc2s1`, the growth was 102% in the assay with HT29 colon; 81% in the assay on SNB-75 CNS; 110% in the assay on SNB-19 CNS; 108% in the assay with U251 CNS; 89.1% in the assay with PC-3 prostate; 97.5% with SK-MEL-5 melanoma. The growth was 103% in the assay with UACC-62 melanoma; 82.1% in the assay on LOX IMVI melanoma; 100% in the assay on SK-MEL-28 melanoma; 100% in the assay with SK-MEL-2 melanoma; 108% with EKVX NSCLC; 99.3% in the assay on SN12C renal. Also, the growth in the assay on UO-31 renal is 73.3%; in the assay on TK-10 renal, 111%; in the assay on ACHN renal, 94.6%; in the assay with CAKI-1 renal, 90.5%; in the assay on A498 renal it was 101%; with CCRF-CEM leukemia, 102%. Further, the growth in the assay on MOLT-4 leukemia was 103%.
In the case of `CCCCCCCCCc1ccc(OC(C)=O)cc1`, the growth in the assay on HT29 colon is 102%; in the assay with SNB-75 CNS, 99.4%; in the assay with SNB-19 CNS, 103%; in the assay with U251 CNS, 97.9%; in the assay with PC-3 prostate it was 94.1%; in the assay on SK-MEL-5 melanoma, 103%. Moreover, the growth with UACC-62 melanoma is 107%; in the assay on LOX IMVI melanoma, 104%; with SK-MEL-28 melanoma it was 107%; in the assay on SK-MEL-2 melanoma, 101%; in the assay on EKVX NSCLC, 108%; with SN12C renal, 99.6%. Besides, the growth in the assay with UO-31 renal was 95.9%; in the assay on TK-10 renal, 96.3%; with ACHN renal, 109%; in the assay with CAKI-1 renal, 103%; with A498 renal, 70.1%; with MOLT-4 leukemia, 108%.
Take `C#CCSc1nnnn1-c1ccccc1`: the growth with HT29 colon was 96%; with SNB-75 CNS, 73.2%; in the assay on SNB-19 CNS, 97.5%; with U251 CNS, 36.7%; in the assay on PC-3 prostate, 89.4%; in the assay with SK-MEL-5 melanoma it was 91.1%. Further, the growth was 101% in the assay on UACC-62 melanoma; 95.1% in the assay with LOX IMVI melanoma; 100% in the assay with SK-MEL-28 melanoma; 88% in the assay on SN12C renal; 91.1% in the assay with UO-31 renal; 80.4% in the assay with TK-10 renal. Moreover, the growth is 70.2% in the assay with ACHN renal; 78.5% with CAKI-1 renal; 40% with A498 renal; 83.9% in the assay with CCRF-CEM leukemia; 87.9% in the assay with MOLT-4 leukemia.
As for `CN(C(=S)S(=O)(=O)C12CC3CC(CC(C3)C1)C2)c1ccccc1`, the growth with HT29 colon was 105%; in the assay with SNB-75 CNS, 98.9%; in the assay with SNB-19 CNS, 102%; in the assay on U251 CNS, 108%; in the assay on PC-3 prostate, 82.8%; in the assay with SK-MEL-5 melanoma, 101%. For the same molecule, the growth is 91.8% in the assay with UACC-62 melanoma; 81.1% in the assay with LOX IMVI melanoma; 107% with SK-MEL-28 melanoma; 69.2% with SK-MEL-2 melanoma; 104% with EKVX NSCLC; 90.4% in the assay on SN12C renal. Besides, the growth with UO-31 renal was 71.5%; in the assay with TK-10 renal it was 107%; in the assay on ACHN renal, 93.9%; with CAKI-1 renal, 81.8%; with A498 renal, 98.6%; in the assay with CCRF-CEM leukemia, 15.9%. Moreover, in the assay with MOLT-4 leukemia, the growth is 11.9%.
With `C/C(=N\O)c1ccccn1`, the growth in the assay on HT29 colon was 97.3%; with SNB-75 CNS, 96.9%; in the assay with SNB-19 CNS, 95.2%; in the assay on U251 CNS, 88.8%; in the assay on PC-3 prostate, 94.3%; in the assay with SK-MEL-5 melanoma, 105%. Further, the growth in the assay with LOX IMVI melanoma was 99.1%; in the assay with SK-MEL-28 melanoma, 110%; in the assay on SK-MEL-2 melanoma it was 94.9%; in the assay on EKVX NSCLC it was 107%; with SN12C renal, 91.4%; in the assay with UO-31 renal, 88.1%. The growth with TK-10 renal was 95.8%; with CAKI-1 renal, 95.3%; in the assay on A498 renal it was 108%; in the assay with CCRF-CEM leukemia, 96.5%; in the assay with MOLT-4 leukemia, 116%.
`CCOC(=O)C(C#N)=C1CCN(C)CC1`: the growth in the assay with HT29 colon was 113%; in the assay with SNB-75 CNS it was 102%; in the assay on SNB-19 CNS it was 101%; in the assay with U251 CNS it was 104%; in the assay on PC-3 prostate it was 87.7%; with SK-MEL-5 melanoma it was 111%. Moreover, the growth with UACC-62 melanoma is 103%; in the assay with LOX IMVI melanoma, 109%; in the assay with SK-MEL-28 melanoma, 134%; in the assay with EKVX NSCLC, 112%; in the assay with SN12C renal, 97%; in the assay on UO-31 renal, 87.5%. Further, the growth was 108% in the assay on TK-10 renal; 92.4% in the assay on CAKI-1 renal; 100% in the assay on A498 renal; 99.2% in the assay with CCRF-CEM leukemia; 58.5% in the assay with MOLT-4 leukemia.

For the origin of these results see PubChem BioAssay (NCI).
